Inconclusive results are not listed. Entries that show only a call come without a potency. The source made the active and inactive calls. Unless noted, calls come from the whole dose curve; as a rule, active = well fitted curve in the direction sought with a large enough effect; inconclusive = small, poorly fitted or top-dose-only effect, or another doubt; inactive = no such curve, though single readings can be large; an effect the other way counts as inactive or inconclusive.
Columns and labels:
[1] = Primary qHTS for inhibitors of SARS-S pseudo-typed particle cell entry (AID 1479145; calls by dose curve; note: potency is the fitted concentration of half-maximal effect; nearly all actives have a fitted effect of over 45% in size); conditions: outcome: dose series up to 57.1 µM unless noted
[2] = Validation of Assay for Modulators of Lamin A Splicing (AID 1459; active = well fitted curve in the direction sought with a large enough effect in the signal ratio; the % refers to the signal ratio;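 note: cells exposed to compound for two days before reading; ratio rise marks activators and ratio drop marks inhibitors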)
How it was run: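 Splicing correction read as GFP (500-530 nm) over DsRed2 (575-640 nm) object intensity after 48 h compound exposure of reporter HeLa S3 clones (600 cells/well, 2% FBS medium); ancitabine and cycloheximide titrations, 0.5% DMSO as vehicle.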

[3] = biological target: DNA repair nuclease/redox regulator APEX1 (Homo sapiens) (UniProt P27695); test: qHTS Validation Assay for Inhibitors of the Human Apurinic/apyrimidinic Endonuclease 1 (APE1) (AID 1705;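 note: TAMRA fluorescence gain over two minutes as APE1 cuts a quenched THF abasic duplex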)
How it was run: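 Activity read as rising fluorescence (598 nm emission, 525 nm excitation) from incision of a TAMRA/BHQ-2 duplex carrying a THF abasic site (50 nM). Compound and enzyme sat 15 min at RT before substrate start; signal change between first and third 60-s reads.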

[4] = Counterscreen for APE1 Inhibitors: Fluorescent Dye Displacement Validation Assay (AID 1707)
How it was run: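 Assay buffer: Tris-HCl pH7.5 with 50mM NaCl, 2 mM MgCl2, 0.01% Tween-20. Dye 250 nM, duplex 50 nM final. Readout: decrease in ThO endpoint fluorescence, 480 nm excitation, 540 nm emission.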

[5] = biological target: Endonuclease 4 (Escherichia coli (strain K12)) (UniProt P0A6C1); test: Counterscreen for APE1 Inhibitors: qHTS Validation Assay for Inhibitors of Endonuclease IV (AID 1708)
How it was run: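 qHTS concentration-response format; LOPAC1280 tested under APE1-screen conditions. 2 nM enzyme, 15 min compound preincubation at RT, then 50 nM TAMRA/BHQ-2 abasic substrate; kinetic fluorescence read, three reads at 60 s intervals.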

[6] = biological target: Ferritin light chain (Equus caballus) (UniProt P02791); test: qHTS Validation Assay for Identification of Novel General Anesthetics (AID 2323)
How it was run: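 Competitive displacement of the profluorescent anesthetic 1-AMA (50% saturated, PBS) from 10 uM apoferritin, 10 min, room temperature. Activity is normalized 380/535 nm fluorescence; concentration-response fitted with a four-parameter Hill equation.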

[7] = biological target: ATP-dependent DNA helicase Q1 (Homo sapiens) (UniProt P46063); test: qHTS Validation Assay for Inhibitors of RecQ-Like Dna Helicase 1 (RECQ1) (AID 2353)
How it was run: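 50 nM RECQ1T1 preincubated 15 min with compound in Tris pH 8.0 buffer with MgCl2, DTT, Tween-20 and 2.5 ug/ml poly(dI-dC); started with 200 nM TAMRA/BHQ-2 forked duplex and 2 mM ATP. Unwinding read as fluorescence (525/598 nm), two reads 2 h apart.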

[8] = Validation screen for inhibitors of Lassa infection (AID 463096; calls by dose curve; note: potency is the fitted concentration of half-maximal effect)
[9] = Validation screen for small molecules that induce DNA re-replication in MCF 10A normal breast cells (AID 463097); note: nearly all actives have a fitted effect of over 60% in size; note: potency is the fitted concentration of half-maximal effect
How it was run: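 Read-out is Hoechst total nuclear intensity by fluorescence scanning imager, flagging increased high-DNA-content nuclei. Compounds were incubated with MCF 10A cells for 48 hr (37 C, 5% CO2) before 40 min staining.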

[10] = biological target: M-phase phosphoprotein 8 (Homo sapiens) (UniProt Q99549); test: qHTS Validation Assay for Inhibitors for MPP8 Chromodomain Interactions with Methylated Histone Tails (AID 488949); note: nearly all actives have a fitted effect of over 55% in size; note: potency is the fitted concentration of half-maximal effect;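 for activity change, negative = inhibition: AlphaScreen signal from MPP8 chromodomain bound to biotinylated H3K9me3 peptide; top concentration of the series differs between compounds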
How it was run: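 AlphaScreen proximity signal from streptavidin donor and Ni-chelate acceptor beads (10 ug/mL each) reported binding of MPP8 to trimethyl-K9 H3(1-18) peptide, both at 50 nM. The complex formed 30 min before a 30 min compound exposure at room temperature, in PBS pH 7.4.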

[11] = biological target: Transient receptor potential cation channel subfamily V member 1 (Homo sapiens) (UniProt Q8NER1); test: HTS Assay for Compounds that Act as Enhancers of the Vanilloid Receptor 1 (AID 488979)
How it was run: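 Calcium influx kinetics via Fluo-8 (480/520 nm) in TRPV1-expressing cells, 2000/well cultured overnight at 35.5C. Compound-alone read 3 min (agonist phase), followed by EC20 capsaicin challenge for 2 min (enhancer phase).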

[12] = biological target: Thyrotropin receptor (Homo sapiens) (UniProt P16473); test: qHTS Assay for Antagonists of the Thyroid Stimulating Hormone Receptor (AID 488980)
How it was run: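 Inhibition of cAMP raised by EC80 TSH (4 nM final) was read by HTRF, with lysate cAMP competing against cAMP-d2 for cryptate antibody after 30 min at room temperature. The cells were transfected HEK293 held in phosphodiesterase inhibitor RO 20-1724 at 70 uM.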

[13] = biological target: Thyrotropin-releasing hormone receptor (Homo sapiens) (UniProt P34981); test: qHTS for Small Molecule Agonists and Allosteric Enhancers of Human TRH Receptor: Validation Screen for Agonists (AID 493127;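 active = calcium activation more than 3 SD above the typical response in the agonist read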); conditions: TRH receptor agonist cell assay; at 2 µM; stronger effect = higher value
How it was run: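 TRHR cells loaded with fluo-8 calcium dye; FDSS kinetic fluorescence (Ex 480/Em 530) read at 1 s/cycle after 23 nL compound addition. Agonist-mode calcium response recorded before the 10 nM TRH (EC20) addition.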

[14] = Validation screen for small molecules that induce DNA re-replication in SW480 colon adenocarcinoma cells (AID 504364)
How it was run: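 SW480 cells (250/well) exposed 48 h at 37 C, 5% CO2, then Hoechst-stained 40 min. Nuclear DNA content imaged by fluorescence scanning (405 nm excitation, 500-530 nm emission); re-replication scored as increased nuclei with elevated intensity.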

[15] = qHTS Assay for Lipid Storage Modulators (AID 1519; calls by dose curve); conditions: Drosophila S3 cells, BODIPY lipid droplet/cell ratio, laser cytometry, cells loaded with oleic acid; for activity change, negative = inhibition: at 57.5 µM (top of the series)
How it was run: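 Cells seeded at 5,000 per well were treated with compounds over a concentration series and loaded with oleic acid (400 uM, as added). Lipid droplet fluorescence (488 nm excitation, 500-530 nm channel) was read by laser-scanning cytometry and normalized to 20 uM Triacsin C.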

[16] = Cytotoxicity counterscreen for inhibitors of SARS-CoV-2 cell entry (AID 1645845; calls by dose curve; note: nearly all actives have a fitted effect of over 50% in size); conditions: outcome: dose series up to 57.1 µM unless noted
How it was run: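 48 h compound treatment (after 1 h preincubation), HEK293-ACE2 cells, 37 C/5% CO2; ATP luminescence endpoint; normalized to cell wells and media blanks.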

[17] = Primary qHTS to identify inhibitors of SARS-CoV-2 cell entry (AID 1645846; calls by dose curve; note: potency is the fitted concentration of half-maximal effect; nearly all actives have a fitted effect of over 45% in size); conditions: SARS-CoV-2 pseudovirus cell entry assay, luminescence; activity change, negative = inhibition: at 57.1 µM (top of the series) unless noted
How it was run: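 Entry measured by luciferase signal 48 h after adding SARS-CoV-2-S pseudotyped MLV particles to HEK293-ACE2 cells preincubated 1 h with compounds. Normalisation: bald particles and spike particles.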

[18] = measured here: cell count channel max response
[19] = measured here: lipid channel max response

Sequence of ATP-dependent DNA helicase Q1 (Homo sapiens) (P46063 whole entry, looked up): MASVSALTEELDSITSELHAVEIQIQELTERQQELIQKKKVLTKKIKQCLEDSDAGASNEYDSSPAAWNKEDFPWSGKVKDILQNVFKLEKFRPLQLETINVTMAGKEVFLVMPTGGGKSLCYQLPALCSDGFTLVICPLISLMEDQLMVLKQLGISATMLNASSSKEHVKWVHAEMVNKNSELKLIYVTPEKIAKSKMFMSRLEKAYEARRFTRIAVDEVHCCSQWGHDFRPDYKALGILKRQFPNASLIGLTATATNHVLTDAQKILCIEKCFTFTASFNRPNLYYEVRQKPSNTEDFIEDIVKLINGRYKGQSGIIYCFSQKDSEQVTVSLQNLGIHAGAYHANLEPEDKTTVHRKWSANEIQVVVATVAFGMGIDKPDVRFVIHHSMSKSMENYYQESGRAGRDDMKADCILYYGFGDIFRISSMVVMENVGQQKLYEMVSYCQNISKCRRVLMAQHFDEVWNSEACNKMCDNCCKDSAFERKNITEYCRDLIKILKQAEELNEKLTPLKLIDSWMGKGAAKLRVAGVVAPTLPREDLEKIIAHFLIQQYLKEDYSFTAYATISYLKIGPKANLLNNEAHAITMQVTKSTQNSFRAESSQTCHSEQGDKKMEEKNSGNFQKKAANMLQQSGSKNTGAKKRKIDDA
Sequence of Thyrotropin receptor (Homo sapiens) (P16473 whole entry, looked up): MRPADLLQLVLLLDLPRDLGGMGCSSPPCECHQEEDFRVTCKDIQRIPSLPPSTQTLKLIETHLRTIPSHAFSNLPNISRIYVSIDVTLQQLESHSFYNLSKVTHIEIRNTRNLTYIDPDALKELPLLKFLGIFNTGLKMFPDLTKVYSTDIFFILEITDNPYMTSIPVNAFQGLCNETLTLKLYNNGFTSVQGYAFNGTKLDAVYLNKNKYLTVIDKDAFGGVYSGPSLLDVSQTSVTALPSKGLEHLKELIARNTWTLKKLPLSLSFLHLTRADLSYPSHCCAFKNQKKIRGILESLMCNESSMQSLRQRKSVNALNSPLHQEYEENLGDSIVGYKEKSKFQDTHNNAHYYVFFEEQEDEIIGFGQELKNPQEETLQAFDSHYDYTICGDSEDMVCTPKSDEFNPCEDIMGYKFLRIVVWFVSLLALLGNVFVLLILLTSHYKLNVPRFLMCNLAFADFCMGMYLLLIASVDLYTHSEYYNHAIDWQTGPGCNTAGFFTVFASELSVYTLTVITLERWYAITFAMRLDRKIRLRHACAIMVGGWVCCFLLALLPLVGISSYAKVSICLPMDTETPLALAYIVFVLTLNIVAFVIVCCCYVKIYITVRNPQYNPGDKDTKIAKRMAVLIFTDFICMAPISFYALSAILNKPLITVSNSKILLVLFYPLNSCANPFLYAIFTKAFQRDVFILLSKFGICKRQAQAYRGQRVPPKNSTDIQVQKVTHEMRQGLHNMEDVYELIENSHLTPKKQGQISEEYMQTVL
Sequence of M-phase phosphoprotein 8 (Homo sapiens) (Q99549 whole entry, looked up): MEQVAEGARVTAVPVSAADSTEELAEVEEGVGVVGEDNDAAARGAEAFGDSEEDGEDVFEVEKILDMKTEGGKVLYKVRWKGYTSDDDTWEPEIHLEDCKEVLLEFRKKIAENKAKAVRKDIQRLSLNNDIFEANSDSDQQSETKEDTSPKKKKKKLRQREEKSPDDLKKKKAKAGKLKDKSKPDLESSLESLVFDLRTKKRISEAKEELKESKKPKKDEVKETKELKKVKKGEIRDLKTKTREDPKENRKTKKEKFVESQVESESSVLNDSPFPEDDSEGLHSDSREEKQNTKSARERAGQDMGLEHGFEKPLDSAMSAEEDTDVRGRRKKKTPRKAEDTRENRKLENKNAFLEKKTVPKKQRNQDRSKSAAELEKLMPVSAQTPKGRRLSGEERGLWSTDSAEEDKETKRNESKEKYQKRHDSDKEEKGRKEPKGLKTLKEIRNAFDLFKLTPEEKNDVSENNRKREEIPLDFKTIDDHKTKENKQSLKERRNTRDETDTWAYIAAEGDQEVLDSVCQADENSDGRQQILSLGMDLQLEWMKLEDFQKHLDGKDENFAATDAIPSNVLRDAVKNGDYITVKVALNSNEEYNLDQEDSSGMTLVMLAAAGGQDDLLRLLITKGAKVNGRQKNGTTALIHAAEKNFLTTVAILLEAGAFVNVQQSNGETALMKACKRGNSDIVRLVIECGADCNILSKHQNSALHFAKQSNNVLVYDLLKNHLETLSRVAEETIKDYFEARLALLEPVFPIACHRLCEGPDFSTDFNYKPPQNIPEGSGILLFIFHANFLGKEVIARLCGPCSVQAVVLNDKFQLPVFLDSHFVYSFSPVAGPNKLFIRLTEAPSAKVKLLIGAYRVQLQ
Sequence of Transient receptor potential cation channel subfamily V member 1 (Homo sapiens) (Q8NER1 whole entry, looked up): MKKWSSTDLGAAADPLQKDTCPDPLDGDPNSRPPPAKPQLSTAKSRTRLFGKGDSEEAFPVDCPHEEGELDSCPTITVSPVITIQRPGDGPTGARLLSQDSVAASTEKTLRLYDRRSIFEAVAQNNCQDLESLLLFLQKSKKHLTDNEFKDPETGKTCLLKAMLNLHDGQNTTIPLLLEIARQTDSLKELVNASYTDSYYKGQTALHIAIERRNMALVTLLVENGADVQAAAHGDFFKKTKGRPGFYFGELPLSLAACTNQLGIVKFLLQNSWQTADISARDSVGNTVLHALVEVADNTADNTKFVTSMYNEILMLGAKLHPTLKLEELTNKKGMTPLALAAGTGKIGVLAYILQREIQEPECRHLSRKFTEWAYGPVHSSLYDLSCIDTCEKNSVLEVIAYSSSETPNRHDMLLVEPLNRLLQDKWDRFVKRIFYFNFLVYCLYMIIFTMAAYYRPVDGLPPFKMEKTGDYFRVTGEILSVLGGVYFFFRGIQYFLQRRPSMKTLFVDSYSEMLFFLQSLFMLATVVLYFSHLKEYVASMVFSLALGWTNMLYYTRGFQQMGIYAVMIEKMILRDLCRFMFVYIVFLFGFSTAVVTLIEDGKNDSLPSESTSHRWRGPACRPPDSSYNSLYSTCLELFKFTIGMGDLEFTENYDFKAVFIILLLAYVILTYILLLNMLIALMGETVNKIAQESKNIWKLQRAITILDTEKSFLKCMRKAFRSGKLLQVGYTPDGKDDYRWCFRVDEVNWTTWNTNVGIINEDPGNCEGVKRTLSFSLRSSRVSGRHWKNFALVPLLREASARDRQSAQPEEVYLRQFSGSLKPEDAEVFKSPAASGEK
Sequence of Thyrotropin-releasing hormone receptor (Homo sapiens) (P34981 whole entry, looked up): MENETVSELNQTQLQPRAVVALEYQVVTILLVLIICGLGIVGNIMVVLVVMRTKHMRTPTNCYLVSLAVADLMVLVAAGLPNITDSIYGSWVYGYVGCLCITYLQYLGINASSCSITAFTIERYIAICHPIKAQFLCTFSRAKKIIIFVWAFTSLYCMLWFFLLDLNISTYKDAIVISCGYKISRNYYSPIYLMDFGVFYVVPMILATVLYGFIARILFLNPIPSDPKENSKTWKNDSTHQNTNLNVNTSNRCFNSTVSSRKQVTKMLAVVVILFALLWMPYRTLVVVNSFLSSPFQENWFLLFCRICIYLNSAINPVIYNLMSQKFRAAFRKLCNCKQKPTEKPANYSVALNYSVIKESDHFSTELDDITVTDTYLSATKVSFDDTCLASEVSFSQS
Sequence of DNA repair nuclease/redox regulator APEX1 (Homo sapiens) (P27695 whole entry, looked up): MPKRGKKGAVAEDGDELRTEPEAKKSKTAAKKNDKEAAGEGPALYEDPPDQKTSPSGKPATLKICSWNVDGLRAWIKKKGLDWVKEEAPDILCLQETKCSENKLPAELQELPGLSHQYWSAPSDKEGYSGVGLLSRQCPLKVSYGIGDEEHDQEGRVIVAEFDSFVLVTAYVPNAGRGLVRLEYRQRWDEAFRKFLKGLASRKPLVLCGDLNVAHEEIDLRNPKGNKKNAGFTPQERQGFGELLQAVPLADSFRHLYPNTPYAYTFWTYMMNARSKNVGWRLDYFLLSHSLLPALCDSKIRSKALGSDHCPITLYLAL
Sequence of Ferritin light chain (Equus caballus) (P02791 2-175 limits assumed): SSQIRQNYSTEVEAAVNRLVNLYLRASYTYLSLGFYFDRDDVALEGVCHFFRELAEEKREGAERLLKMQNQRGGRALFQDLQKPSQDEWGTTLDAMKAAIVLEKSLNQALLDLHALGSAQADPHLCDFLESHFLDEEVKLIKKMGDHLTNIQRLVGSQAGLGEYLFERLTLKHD

Row | SMILES | Potency [1] | outcome [2] | Potency [3] | outcome [4] | Potency [5] | Potency [6] | outcome [7] | Potency [8] | Potency [9] | Potency [10] | outcome [11] | outcome [12] | activation [13] | outcome [14] | activity change, negative = inhibition [15] | max response [15, 18] | max response [15, 19] | Potency [16] | Potency [17]
1 | Cc1cc(/C=C/C#N)cc(C)c1Nc1ccnc(Nc2ccc(C#N)cc2)n1 | 22.4 µM (active) | – | – | – | – | – | – | – | – | – | – | – | – | – | – | – | – | – | –
2 | CCNC(=O)[C@H]1O[C@@H](n2cnc3c(N)ncnc32)[C@H](O)[C@H]1O | – | inactive | inactive | inactive | inactive | inactive | inactive | inactive | inactive | inactive | inactive | inactive | 0% (inactive) | inactive | – | – | – | – | –
3 | CN1C[C@@H](CS(=O)(=O)N(C)C)C[C@@H]2c3cccc4c3c(cn4C)C[C@H]21 | – | inactive | inactive | inactive | inactive | inactive | inactive | inactive | inactive | – | inactive | inactive | 1.44% (inactive) | inactive | – | – | – | – | –
4 | CC[C@@H](CO)NC(=O)[C@H]1C=C2c3cccc4c3c(cn4C)C[C@H]2N(C)C1 | – | inactive | – | – | inactive | inactive | inactive | – | inactive | inactive | inactive | – | -2.81% (inactive) | inactive | 2.02% (inactive) | 18.8% | 22.3% | – | –
5 | CCCCN1C2CCC1CC(OC(c1ccc(F)cc1)c1ccc(F)cc1)C2 (stereo unspecified) | – | inactive | inactive | inactive | inactive | – | inactive | 10 µM (active) | 20 µM (active) | inactive | – | inactive | 8.5% (inactive) | inactive | – | – | – | – | –
6 | CC1Cc2cc3c(cc2C(c2ccc(N)cc2)=NN1)OCO3 (stereo unspecified) | – | inactive | inactive | inactive | inactive | inactive | inactive | inactive | inactive | 56.2 µM (active) | inactive | inactive | 0.188% (inactive) | inactive | 1.87% (inactive) | 56.1% | 60.1% | – | –
7 | C[C@@H]1CC[C@@]2(OC1)O[C@H]1C[C@H]3[C@@H]4CC=C5C[C@@H](O[C@@H]6O[C@H](CO)[C@@H](O[C@@H]7O[C@@H](C)[C@H](O)[C@@H](O)[C@H]7O)[C@H](O)[C@H]6O[C@@H]6O[C@@H](C)[C@H](O)[C@@H](O)[C@H]6O)CC[C@]5(C)[C@H]4CC[C@]3(C)[C@H]1[C@@H]2C | – | – | – | – | – | – | – | – | – | – | – | – | – | – | – | – | – | inactive | 12.6 µM (active)
8 | CCCN(CCC)C(=O)Cc1c(-c2ccc(Cl)cc2)nc2c(Cl)cc(Cl)cn12 | – | inactive | inactive | inactive | inactive | – | inactive | inactive | – | inactive | inactive | inactive | -11.1% (inactive) | inactive | 1.58% (inactive) | -21.2% | -20.1% | – | –
